The text below walks through data of PubChem BioAssay.

Records with an inconclusive call do not appear. Activity calls are given as the source filed them.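 How the source made its calls, unless noted: active means RAM network inhibition above 8.4% in each of two replicates, 3 SD over the compound average; inconclusive means above 8.4% inhibition in only one replicate; inactive means 8.4% inhibition or less in each replicate.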

Assay [1] is described as follows: reducers of endogenous Her2 protein level, primary screen, SKBR3 breast tumor cells, AlphaScreen, ATP viability (AID 461;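 active means Her2 level under about 52% in both replicate screens, with viability over 70% of control, limit read from the data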;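 on Her2 level: lower value means less Her2 protein in the cells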;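 on viability: percent of carrier control wells set as 100% viability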). To be noted: 18-24 h, measured here: SKBR3 viability, ATP luminescence, at 10 µM. For orientation: Alpha assays give light when donor and acceptor beads are brought close together.
The target in assay [2] is Receptor tyrosine-protein kinase erbB-2 (Homo sapiens) (UniProt P04626). The description is as above. The note with it: 18-24 h, at 10 µM, stronger effect = lower value.
Chain of Receptor tyrosine-protein kinase erbB-2 (Homo sapiens) (P04626 whole entry, looked up): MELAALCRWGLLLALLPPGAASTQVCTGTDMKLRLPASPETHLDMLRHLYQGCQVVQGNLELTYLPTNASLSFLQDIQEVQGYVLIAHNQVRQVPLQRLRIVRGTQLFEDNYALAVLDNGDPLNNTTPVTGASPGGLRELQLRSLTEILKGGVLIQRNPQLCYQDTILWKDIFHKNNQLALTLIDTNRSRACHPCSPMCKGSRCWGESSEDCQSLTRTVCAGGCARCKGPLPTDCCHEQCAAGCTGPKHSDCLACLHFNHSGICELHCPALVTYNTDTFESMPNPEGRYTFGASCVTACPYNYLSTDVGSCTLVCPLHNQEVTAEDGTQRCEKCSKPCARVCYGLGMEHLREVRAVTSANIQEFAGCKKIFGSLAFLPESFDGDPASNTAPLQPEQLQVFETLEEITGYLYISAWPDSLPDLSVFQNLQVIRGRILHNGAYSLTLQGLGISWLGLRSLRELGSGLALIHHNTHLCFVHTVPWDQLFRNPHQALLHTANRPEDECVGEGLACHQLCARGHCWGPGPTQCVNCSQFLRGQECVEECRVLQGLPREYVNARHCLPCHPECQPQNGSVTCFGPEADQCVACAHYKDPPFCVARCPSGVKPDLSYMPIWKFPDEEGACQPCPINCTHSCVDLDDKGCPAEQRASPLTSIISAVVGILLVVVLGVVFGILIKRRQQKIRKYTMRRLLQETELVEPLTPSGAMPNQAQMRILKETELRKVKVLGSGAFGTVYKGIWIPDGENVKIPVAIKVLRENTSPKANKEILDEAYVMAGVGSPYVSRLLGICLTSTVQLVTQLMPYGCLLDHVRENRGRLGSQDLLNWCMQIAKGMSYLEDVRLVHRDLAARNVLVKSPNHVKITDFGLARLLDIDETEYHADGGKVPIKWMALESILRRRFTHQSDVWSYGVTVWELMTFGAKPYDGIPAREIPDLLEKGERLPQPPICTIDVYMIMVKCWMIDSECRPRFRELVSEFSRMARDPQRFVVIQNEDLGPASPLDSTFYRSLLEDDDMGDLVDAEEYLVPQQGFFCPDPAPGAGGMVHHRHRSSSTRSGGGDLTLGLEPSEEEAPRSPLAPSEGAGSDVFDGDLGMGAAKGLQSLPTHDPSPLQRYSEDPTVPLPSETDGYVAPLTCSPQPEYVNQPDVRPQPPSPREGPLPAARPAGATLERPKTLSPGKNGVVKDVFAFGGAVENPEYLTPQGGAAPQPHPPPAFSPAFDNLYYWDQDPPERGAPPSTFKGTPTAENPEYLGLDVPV
A short description of assay [3]: SK-BR-3 cell growth inhibitors, pilot screen, 24 h, human (AID 572;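 active means viability at or below 10% of carrier control in both of two separate runs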;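 further: compound exposure lasted between 18 and 24 h rather than exactly 24 h; 100% = carrier-treated control wells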). To be noted: SK-BR-3 viability, CellTiter-Glo luminescence, at 10 µM, stronger effect = lower value.
Assay [4] is described as follows: HUVEC growth inhibition – cell-based, human, primary screen (AID 575;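 active means viability at or below 30% in both replicate assays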;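 further: 100% = median of untreated cell wells with 0.1% DMSO on each plate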). The note with it: HUVEC proliferation, CellTiter-Glo luminescence, 72 h; at 10 µM; stronger effect = lower value. On the technique in general: Cellular ATP, detected with luciferase, serves as a proxy for viable cell number.
A short description of assay [5]: growth inhibitors of H69AR lung tumor, primary screen, human, duplicate replicates (AID 580;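 active means viability at or under a set limit in both replicates, limit being median viability minus 3 SD, cut at about 48% in these data, passing the limit was not always enough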;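 further: 100% = mean luminescence of untreated wells and 0% = no signal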). To be noted: H69AR lung tumor cells viability, ATP luminescence, 72 h; at 10 µM; stronger effect = lower value.
The nature of assay [6]: reversal of MRP1-mediated doxorubicin resistance, pilot screen, H69AR cells, doxorubicin co-treatment (AID 601;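 active means viability loss from added drug above about 55%, and viability with drug at most 40%, in both replicates, limit read from the data, passing the limit was not always enough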). To be noted: CellTiter-Glo, 72 h, at 10 µM; for differential viability (reversal): stronger effect = higher value.
Assay [7] is described as follows: 384-well plate pilot, post-Golgi transport modulator project, inhibition of yeast transport mutant growth (AID 636; in the data active means inhibition above about 31%). The note with it: absorbance 615 nm, about 18 h, stronger effect = higher value.
A short description of assay [8]: growth suppression of yeast trafficking mutant, preliminary HTS, modulators of trafficking downstream of Golgi apparatus project, 1536-format plate, OD 615 nm (AID 637; in the data active means inhibition above about 30%). To be noted: yeast transport mutant growth, absorbance 615 nm, 18 h; stronger effect = higher value.
A short description of assay [9]: OD615 S. cerevisiae growth inhibition, permissive medium, pilot counter-assay, permissive growth control for S. cerevisiae lifespan shortening project (AID 705;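 active means growth inhibition above 25% in both replicates, a cutoff set 3 SD above the mean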). The note with it: OD615, 24 h, at 10 µM, stronger effect = higher value.
Assay [10] can be described thus: Restrictive medium S. cerevisiae growth inhibition, OD615, pilot screen of yeast lifespan reduction project, restrictive growth control (AID 706;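 active means growth inhibition above a set limit, 3 SD over mean compound inhibition, in both replicates, cut at about 43% in these data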;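 further: modified DeaD lifespan yeast strain shifted to restrictive glucose medium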). To be noted: OD615, 48 h, at 10 µM, stronger effect = higher value.
The nature of assay [11]: viability gain of MRP-1-high H69AR cells under doxorubicin, pilot screen, MRP-1 activator project, CellTiter-Glo, duplicate (AID 807;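 active means viability increase at or above a cutoff of the median across tested compounds plus 3 SD, cut at about 8.5% in these data, passing the limit was not always enough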;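 further: compound pretreatment 18-22 h then 72 h combined with doxorubicin; 0% = doxorubicin alone and 100% = vehicle without doxorubicin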). The note with it: H69AR viability with doxorubicin, CellTiter-Glo luminescence; at 10 µM; stronger effect = higher value.
Assay [12] in a line: growth suppression of beta-catenin knockout HCT116, pilot screen, human colon tumor cells (AID 823;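 active means cell viability at or below a set limit in both duplicate runs, the limit being the all-compound median minus 4 SD, cut at about 23% in these data, passing the limit was not always enough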;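 further: 0% = wells killed by 20 µM Hyamine and 100% = untreated DMSO cell wells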). To be noted: CellTiter-Glo, 60 h, at 10 µM, stronger effect = lower value.
The nature of assay [13]: growth suppression of PTEN-deleted HCT116, pilot screen, cell-based, HCT116 clonal line, CellTiter-Glo (AID 824;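 active means viability at or below 27.92% in each of two runs, the all-compound median minus 4 SD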;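 further: 0% = 20 µM Hyamine control and 100% = vehicle cell control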). To be noted: 60 h, at 10 µM, stronger effect = lower value.
A short description of assay [14]: inhibitors of the yeast RAM network, pilot screen, dse1pr::URA3 reporter, 5-FOA selection (AID 869;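 active means inhibition over a set limit, the all-compound mean plus 3 SD, in both replicate runs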;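 further: 0% = DMSO wells with no growth and 100% = 10 µM 1-NA-PP1 with full growth; RAM network block rescues cells from 5-FOA so hits raise OD615 growth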). The note with it: S. cerevisiae dse1pr::URA3 5-FOA growth, OD615, 2 d; at 10 µM; stronger effect = higher value; strain carries analog-sensitive mutant Cbk1 kinase.
A short description of assay [15]: RAM signaling pathway blockade in yeast – S. cerevisiae, Pdr1DBD-CYC8 efflux-inhibited sensitized strain, primary screen (AID 1298).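 Further: 0% = DMSO untreated cells without growth and 100% = 10 µM 1-NA-PP1 full growth; higher means more yeast growth rescued from 5-FOA killing.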 The note with it: S. cerevisiae cbk1-as DSE1-URA3 strain, 5-FOA growth OD615, 2 d; at 50 µM; stronger effect = higher value.
The mark [16] stands for this setting: H69AR cells + 2 uM doxorubicin, measured here: viability with 2 uM doxorubicin, stronger effect = lower value.
Setting [17] is: H69AR cells, compound alone cytotoxicity.

For `COc1ccccc1NC(=O)N1CCN(c2cccc(C(F)(F)F)c2)CC1`, the viability (usually a read-out of living cells in per cent, often relative to untreated cells) was 89% in assay [1]; 89% (inactive) in assay [3]; 78.1% (inactive) in assay [4]; 95.2% (inactive) in assay [5]; 78.2% in assay [6] (setting [16]); 95.2% in assay [6] (setting [17]). For the same compound, the viability in [12] is 89.5% (inactive); in assay [13] it was 84.7% (inactive). Moreover, in [2], the Her2 level was 98.5% (inactive). For the same compound, the differential viability (reversal) in assay [6] (H69AR cells + 2 uM doxorubicin) was 16.9% (inactive). The inhibition (usually the drop in the measured response relative to a control, in per cent) in [7] was -3.11% (inactive); in assay [8] it was -10.3% (inactive); in [14], 0.115% (inactive). Besides, the growth inhibition was -10.8% (inactive) in [9] and 3.75% (inactive) in assay [10]. Besides, the viability increase in assay [11] was 2.13% (inactive). Further, in assay [15], the RAM network inhibition was 2.91% (inactive).

As for `CCN(CC)C(=O)Oc1ccc(NC(C)=O)cc1`, the viability in assay [1] was 88.5%; in assay [3], 88.5% (inactive); in assay [4], 97.4% (inactive); in [5] it was 93.6% (inactive); in assay [6] (setting [16]) it was 94.6%; in [6] (setting [17]) it was 93.6%. The viability in assay [12] was 105% (inactive); in assay [13], 108% (inactive). In addition, the Her2 level in assay [2] is 108% (inactive). The differential viability (reversal) in assay [6] (H69AR cells + 2 uM doxorubicin) was -0.975% (inactive). The inhibition in assay [7] was 0.91% (inactive); in assay [8], -6.33% (inactive); in assay [14] it was 1.06% (inactive). The values for the growth inhibition in assay [9] and in [10] were -4.01% (inactive) and -12% (inactive), respectively. Besides, the viability increase in assay [11] was -0.49% (inactive). Moreover, the RAM network inhibition in [15] is 1.82% (inactive).

In the case of `Cc1ccc(-n2c3c(cc(C(=O)NC4CCSC4=O)c2=O)C(=O)CC(C)(C)C3)cc1` (stereo not given), the viability in [1] was 101%; in assay [3], 101% (inactive); in assay [4] it was 85.4% (inactive); in [5], 85.3% (inactive); in [6] (setting [16]), 70.7%; in assay [6] (setting [17]) it was 85.3%. In addition, the viability in assay [12] is 99.1% (inactive); in [13], 101% (inactive). The Her2 level in assay [2] is 99.5% (inactive). The differential viability (reversal) in assay [6] (H69AR cells + 2 uM doxorubicin) was 14.6% (inactive). The inhibition in assay [7] was -1.69% (inactive); in assay [8] it was -0.67% (inactive); in assay [14] it was 2.32% (inactive). In addition, the growth inhibition in assay [9] is -1.71% (inactive); in assay [10] it was -9.19% (inactive). The viability increase in assay [11] is -2.78% (inactive). In assay [15], the RAM network inhibition is 4.09% (inactive).

For `CCCC(=O)NCCc1cc2c(C)ccc(C)c2[nH]c1=O`, the viability was 106% in [1]; 106% (inactive) in [3]; 110% (inactive) in [4]; 98.8% (inactive) in [5]; 86.7% in assay [6] (setting [16]); 98.8% in assay [6] (setting [17]). In addition, the viability in [12] is 111% (inactive); in [13], 103% (inactive). Further, the Her2 level in assay [2] was 93% (inactive). The differential viability (reversal) in assay [6] (H69AR cells + 2 uM doxorubicin) was 12.1% (inactive). Besides, the inhibition is -5.6% (inactive) in [7], 9.33% (inactive) in assay [8] and 0.625% (inactive) in [14]. In addition, the growth inhibition in assay [9] is -4.56% (inactive); in assay [10] it was -10.1% (inactive). In addition, the viability increase in assay [11] is -0.5% (inactive). Besides, the RAM network inhibition in assay [15] was 0.95% (inactive).

As for `COc1ccc(-n2c(Cc3cccn3C)nnc2SCC(=O)Nc2cccc(Cl)c2)cc1`, the viability was 103% in assay [1]; 103% (inactive) in [3]; 63.3% (inactive) in assay [4]; 85.3% (inactive) in assay [5]; 87.6% in [6] (setting [16]); 85.3% in assay [6] (setting [17]). Besides, the figures for the viability in [12] and in assay [13] were 76.5% (inactive) and 62.4% (inactive), respectively. Further, in [2], the Her2 level was 89% (inactive). The differential viability (reversal) in assay [6] (H69AR cells + 2 uM doxorubicin) was -2.28% (inactive). The inhibition in assay [7] is -2.8% (inactive); in assay [8] it was -2.67% (inactive); in [14], 0.615% (inactive). Moreover, the growth inhibition in assay [9] is 4.36% (inactive); in [10], 21.3% (inactive). Besides, the viability increase in [11] was -1.93% (inactive). In [15], the RAM network inhibition is 11% (inactive).
